The results in this text go back to PubChem BioAssay.

Activity calls are given as the source filed them. No rule for the calls is given here.

In the assay the target is Cellular tumor antigen p53 (Homo sapiens) (UniProt P04637). The experiment in a line: GFP-p53 level modulators in HPV16+ cells – imaging, known kinase inhibitor set, EGFP/DsRed ratio (AID 1053116).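 Also: test concentration not given here; cells exposed to compounds for 24 h at 37 °C before reading.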 The settings on record: GFP-p53 stability, stronger effect = higher value; EGFP object count: measured here: GFP-p53 positive objects count.
Sequence of Cellular tumor antigen p53 (Homo sapiens) (P04637 whole entry, looked up): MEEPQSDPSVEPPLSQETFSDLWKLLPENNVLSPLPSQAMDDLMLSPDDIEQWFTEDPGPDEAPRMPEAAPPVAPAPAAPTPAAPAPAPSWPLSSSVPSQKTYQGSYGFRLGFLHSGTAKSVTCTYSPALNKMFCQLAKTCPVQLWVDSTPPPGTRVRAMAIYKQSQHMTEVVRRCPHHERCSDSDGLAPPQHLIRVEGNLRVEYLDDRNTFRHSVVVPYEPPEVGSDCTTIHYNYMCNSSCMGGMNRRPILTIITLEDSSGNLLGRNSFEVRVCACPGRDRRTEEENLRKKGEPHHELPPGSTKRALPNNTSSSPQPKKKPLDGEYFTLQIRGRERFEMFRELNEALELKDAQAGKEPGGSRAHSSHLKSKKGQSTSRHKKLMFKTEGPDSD
Consider `COc1ccc2cc(-c3c(-c4ccncc4)nc(-c4ccc(S(C)=O)cc4)n3C)ccc2c1` (centres undefined), for which the EGFP/DsRed ratio was 0.161 (inactive) and the EGFP object count was found to be 5.

As for `COc1ccc2cc(-c3c(-c4ccncc4)nc(-c4ccc(S(C)(=O)=O)cc4C)n3C)ccc2c1`, the EGFP/DsRed ratio was 0.0486 (inactive) and the EGFP object count worked out at 1.5.

With `CN(C)CCCn1c(-c2nonc2N)nc2cnccc21`, the EGFP object count amounted to 3.5 and the EGFP/DsRed ratio is 0.0389 (inactive).

Consider `CN1CCC(n2cnc(-c3ccc(F)cc3)c2-c2ccnc(Nc3ccccc3)n2)CC1`, for which the EGFP object count came to 3 and the EGFP/DsRed ratio was 0.0706 (inactive).

In the case of `CCS(=O)(=O)c1ccc(OC)c(Nc2ncc(-c3cccc(-c4ccccc4F)c3)o2)c1`, the EGFP object count is 3.5 and the EGFP/DsRed ratio is 0.511 (inactive).

For `COC(=O)Nc1nc2ccc(Oc3ccc(NC(=O)Nc4cccc(C(=O)O)c4)cc3)cc2[nH]1`, the EGFP object count was found to be 5.5 and the EGFP/DsRed ratio was 0.0528 (inactive).

As for `COC(=O)Nc1nc2ccc(S(=O)(=O)c3ccc(NC(=O)Nc4cc(C(F)(F)F)ccc4F)cc3)cc2[nH]1`, the EGFP object count is 1.5 and the EGFP/DsRed ratio was 0.00404 (inactive).

`COc1c(C(N)=O)cc(-c2ccc(Cl)cc2)cc1-c1ccc(S(N)(=O)=O)cc1`: the EGFP/DsRed ratio is 0.128 (inactive) and the EGFP object count was 4.

On to `CN(C)CCNC(=O)Nc1ccc(N(C)c2ccnc(Nc3ccc(CS(C)(=O)=O)cc3)n2)cc1`, for which the EGFP/DsRed ratio is 0.0718 (inactive) and the EGFP object count stood at 1.

Turning to `FC(F)(F)c1cccc(-c2nn3ncccc3c2-c2ccnc(Nc3ccc4c(c3)OCCO4)n2)c1`, the EGFP/DsRed ratio was 0.171 (inactive) and the EGFP object count worked out at 5.5.

Consider `COc1cc(N2CCN(C(C)C)CC2)ccc1Nc1nc(Nc2cccc3ncccc23)c2cc[nH]c2n1`, for which the EGFP/DsRed ratio was 0.00687 (inactive) and the EGFP object count stood at 1.

On to `NS(=O)(=O)c1ccc(NC2CC(c3cccc(O)c3)NN2)cc1` (centres undefined), for which the EGFP/DsRed ratio was 0.108 (inactive) and the EGFP object count was determined as 5.5.
